# Data taken from ChEMBL document CHEMBL1201862, “PubChem BioAssay data set” (2004).
# Out of some 400,000 compounds screened, about 2,100 (0.53%) were called active. Not shown: some 14% with an inconclusive outcome. No rule for the calls is given here. The sample as a whole holds a higher share of actives than the screen did.
# Molecular target: Ataxin-2 (Homo sapiens) (UniProt Q99700)
# Experiment: qHTS for Inhibitors of ATXN expression.
# Assay type: functional
# Sequence of Ataxin-2 (Homo sapiens) (Q99700 whole entry): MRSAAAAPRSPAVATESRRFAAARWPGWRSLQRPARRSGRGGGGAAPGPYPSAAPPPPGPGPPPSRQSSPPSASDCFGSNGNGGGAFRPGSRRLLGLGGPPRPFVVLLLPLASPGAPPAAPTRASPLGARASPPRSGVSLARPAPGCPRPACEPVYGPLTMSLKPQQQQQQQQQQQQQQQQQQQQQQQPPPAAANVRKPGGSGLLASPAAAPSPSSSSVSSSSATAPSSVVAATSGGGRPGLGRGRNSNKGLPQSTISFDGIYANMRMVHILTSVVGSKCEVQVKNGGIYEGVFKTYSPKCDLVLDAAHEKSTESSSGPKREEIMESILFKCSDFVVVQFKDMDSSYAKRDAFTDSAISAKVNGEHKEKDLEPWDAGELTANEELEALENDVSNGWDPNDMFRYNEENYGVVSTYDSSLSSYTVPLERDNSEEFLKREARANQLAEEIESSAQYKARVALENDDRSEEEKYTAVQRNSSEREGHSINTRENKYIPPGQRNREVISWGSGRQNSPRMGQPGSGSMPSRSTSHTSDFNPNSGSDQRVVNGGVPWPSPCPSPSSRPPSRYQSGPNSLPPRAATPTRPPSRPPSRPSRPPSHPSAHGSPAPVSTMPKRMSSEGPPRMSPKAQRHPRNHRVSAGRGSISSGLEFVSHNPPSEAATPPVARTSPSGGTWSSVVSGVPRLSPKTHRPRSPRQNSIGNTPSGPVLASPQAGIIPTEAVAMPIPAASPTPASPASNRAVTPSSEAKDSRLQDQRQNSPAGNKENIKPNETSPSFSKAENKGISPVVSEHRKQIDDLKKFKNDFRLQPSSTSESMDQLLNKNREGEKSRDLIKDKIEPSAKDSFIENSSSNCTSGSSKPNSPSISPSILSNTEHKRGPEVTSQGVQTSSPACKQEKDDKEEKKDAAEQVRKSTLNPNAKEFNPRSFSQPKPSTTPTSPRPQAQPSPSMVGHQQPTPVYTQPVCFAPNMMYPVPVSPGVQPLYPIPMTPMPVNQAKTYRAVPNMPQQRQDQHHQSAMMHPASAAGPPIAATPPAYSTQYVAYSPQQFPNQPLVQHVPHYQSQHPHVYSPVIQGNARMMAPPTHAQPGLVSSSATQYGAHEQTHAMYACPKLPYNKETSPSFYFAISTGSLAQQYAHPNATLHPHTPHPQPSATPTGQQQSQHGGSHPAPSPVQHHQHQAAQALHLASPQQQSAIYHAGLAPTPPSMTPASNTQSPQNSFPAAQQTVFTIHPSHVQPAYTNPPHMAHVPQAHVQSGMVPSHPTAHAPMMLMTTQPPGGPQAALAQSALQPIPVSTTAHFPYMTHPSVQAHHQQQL
row,Structure (SMILES),Potency
1,Cc1cc(F)ccc1S(=O)(=O)Nc1ccccc1C(=O)Nc1ccccc1-c1nc2ccccc2[nH]1,39.8 µM (active)
2,CC(=O)Nc1cc(-c2cccc(NS(C)(=O)=O)c2)cn2c(-c3cccc(C(F)(F)F)c3)cnc12,35.5 µM (active)
3,Cc1cc(C)c2c(N)c(C(=O)N/N=C/c3cccnc3)sc2n1,inactive
4,Cc1ccc(S(=O)(=O)N2CCN(C(=O)CCn3cncn3)CC2)cc1C,inactive
5,CN(Cc1ccccc1)C(=O)c1ccc(CSc2nc3cccnc3n2Cc2ccccc2F)cc1,20 µM (active)
6,CCCNC(=O)c1ccc2c(O)c(O)c(-c3ccsc3)nc2c1,inactive
7,Cc1ccccc1NC(=O)CN1C(=O)S/C(=C\c2ccc(-c3cc(C(=O)O)ccc3C)o2)C1=O,inactive
8,ClCc1nc2ccccc2n1Cc1ccccc1,inactive
9,C[C@H](CO)N1C[C@H](C)[C@@H](CN(C)C(=O)Nc2ccccc2)Oc2c(NC(=O)Nc3ccc(C(F)(F)F)cc3)cccc2C1=O,39.8 µM (active)
10,COC(=O)c1scc(C)c1NC(=O)c1ccc(Cl)cc1,inactive
11,Cn1c(-c2ccc(F)cc2)cnc1NCc1ccc(F)cc1F,inactive
12,Cc1nonc1NC(=O)CSc1nc2ccccc2cc1C#N,inactive
13,CN1c2ccccc2Oc2nnc(Cl)cc21,inactive
14,O=[N+]([O-])c1ccccc1S(=O)(=O)N1CCN(Cc2ccccc2)CC1,inactive
15,N#Cc1c(C(F)(F)F)cc(-c2cccs2)nc1N1CCCCC1,inactive
16,CCCCN=C(S)NNc1c(Cl)cc(Cl)cc1Cl,inactive
17,COCCNc1c2c(c(C#N)c3nc4ccccc4n13)CCCC2,inactive
18,CN1C(=O)c2ccc(NC(=O)c3ccc(Cl)cc3Cl)cc2C1=O,inactive
19,CCOC(=O)C1(C)C=C(Nc2ccc(NC(C)=O)cc2)C(=O)N1c1ccc(NC(C)=O)cc1 (centres undefined),inactive
20,COCCn1c(N)c(C#N)c2nc3ccccc3nc21,inactive
21,Cc1ccc(C)c(OCCn2c(C3CC(=O)N(Cc4ccc(F)cc4)C3)nc3ccccc32)c1 (centres undefined),39.8 µM (active)
22,COc1cc(C2CC(c3c(C)cc(C)nc3O)=NN2c2ccccc2F)cc(OC)c1OC (centres undefined),inactive
23,Cc1ccc(O)c(-c2cc(-c3ccccc3[N+](=O)[O-])[nH]n2)c1,8.91 µM (active)
24,CC(C)(C)C(=O)Nc1nc2c(s1)CN(Cc1ccccc1)CC2,inactive
25,CCN1C(=O)CC(c2ccccc2)N(C2CCCC2)c2nc(Nc3ccc(C(=O)NC4CCN(C)CC4)cc3OC)ncc21 (centres undefined),25.1 µM (active)

row,Structure (SMILES),Potency
1,CC1CSc2n1c(-c1ccccc1)c[n+]2-c1cccc(C(F)(F)F)c1 (centres undefined),inactive
2,CCn1nc(NC(=O)COC)c2cc3cc(C)ccc3nc21,inactive
3,Cc1ccc(Cc2c(-c3ccco3)nc3ccc(Cl)cn23)cc1,25.1 µM (active)
4,O=C(C1=NN(c2ccccc2)C2C(=O)N(c3ccccc3Cl)C(=O)C12)c1ccccc1 (centres undefined),inactive
5,CCOCCCN=C(S)NCCNc1nc2ccc(C)cc2cc1C#N,inactive
6,COc1cc(OC)cc(N2C(=O)CSCC2=O)c1,inactive
7,Cc1ccc(C)c(OCC(O)CN2CCC(CN3C(=O)c4cccc5cccc(c45)C3=O)CC2)c1 (centres undefined),39.8 µM (active)
8,COc1cc(/C=C/C(=O)OCC(=O)Nc2ccc([N+](=O)[O-])cc2)ccc1O,inactive
9,COc1cc(/C=C2\SC(=S)N(NC(=O)c3ccc(O)cc3)C2=O)ccc1O,12.6 µM (active)
10,CC1C/C(=C\c2cccnc2)C(=O)/C(=C/c2cccnc2)C1 (centres undefined),11.2 µM (active)
11,COc1cc(OC)c(OC)cc1CNCC1COc2ccccc2O1 (centres undefined),inactive
12,Nc1c(N(CCC2=CCCCC2)C(=O)COc2ccc(F)cc2Cl)c(=O)[nH]c(=O)n1Cc1ccccc1,11.9 µM (active)
13,O=C1OC(C(=O)Nc2ccc(Cl)c(C(F)(F)F)c2)Cc2ccccc21 (centres undefined),inactive
14,O=C(Nc1ccc2c(c1)OCO2)c1sc2cc(Cl)ccc2c1Cl,inactive
15,COc1ccc(-c2nnc(-c3ccc(F)cc3)o2)cc1,inactive
16,COCCC(=O)NCC1Cc2cc(Cl)cc(-c3ccc4[nH]ccc4c3)c2O1 (centres undefined),inactive
17,CCN(CC)c1ccc(/C=N/NC(=O)c2cccc(S(=O)(=O)N3CCOCC3)c2)c(O)c1,inactive
18,COc1ccc(S(=O)(=O)N2CCOCC2)cc1NC(=O)COc1cccnc1[N+](=O)[O-],inactive
19,CCOc1ncccc1C(=O)N(CC)CC(=O)NCc1ccc(Cl)cc1,inactive
20,COCCN1C(=O)c2[nH]nc(-c3cc(C)ccc3O)c2C1c1ccc(C(C)C)cc1 (centres undefined),39.8 µM (active)
21,CC(C)N(C(=O)CS(=O)(=O)c1ccc(Cl)c(Cl)c1)C(C)C,inactive
22,CC1CCCCC1NC(=O)c1cc2c(=O)n3ccccc3nc2n1C (centres undefined),inactive
23,O=C(c1cccnc1)N1CCN(Cc2ccc3ccccc3c2)CC1,inactive
24,COc1cc2c(cc1/C=C1/NC(=O)N(CC(=O)Nc3ccccc3)C1=O)OCO2,inactive
